Assay results: PubChem BioAssay (EPA / NIEHS)
Results filed as inconclusive are left out. Where a structure was tested more than once in an assay, its records may differ in their call. The source made the active and inactive calls. The calls were made as follows: active = hit-call score of the fitted dose curve at least 0.9, where 1 is the maximum; inconclusive = response in the unintended direction; inactive = score below 0.9.

What was measured:
[1] = TOX21_p53_BLA_p2_viability: Viability Assessment in the Tox21 HCT-116 p53 Agonism Beta-lactamase Assay, Phase 2 (AID 2283591);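 also: compound exposure lasted 16 h at 37 °C; actives lower the ATP signal meaning cytotoxicity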
Outline: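 HCT116 p53-bla cells, 4000/well, dosed after 5 h plating (217-fold dilution of DMSO stocks) and incubated 16 h at 37C. Viability taken as cellular ATP by CellTiter-Glo luminescence after 30 min RT; signal loss marks cytotoxicity.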

[2] = biological target: Cellular tumor antigen p53 (Homo sapiens) (UniProt P04637); assay: TOX21_p53_BLA_p2_ratio: Tox21 HCT-116 p53 Agonism Beta-lactamase Assay, Ratio, Phase 2 (AID 2283592)
Cellular tumor antigen p53 (Homo sapiens), sequence (P04637 whole entry, looked up): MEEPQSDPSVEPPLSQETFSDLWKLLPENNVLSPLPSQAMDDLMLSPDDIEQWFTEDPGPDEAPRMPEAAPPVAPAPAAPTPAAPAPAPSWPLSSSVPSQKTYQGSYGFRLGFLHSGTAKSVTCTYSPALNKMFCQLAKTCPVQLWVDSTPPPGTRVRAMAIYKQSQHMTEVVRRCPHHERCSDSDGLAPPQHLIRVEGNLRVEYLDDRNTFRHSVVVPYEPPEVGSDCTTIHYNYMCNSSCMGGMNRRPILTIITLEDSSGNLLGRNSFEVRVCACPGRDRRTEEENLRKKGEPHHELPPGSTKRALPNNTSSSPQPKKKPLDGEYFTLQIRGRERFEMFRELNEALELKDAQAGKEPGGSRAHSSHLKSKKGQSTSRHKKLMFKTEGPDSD
Outline: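 First, HCT116 reporter cells settle for 5 h at 37C. Next, DMSO compound solutions are pinned in (217-fold dilution) and left 16 h. Finally, CCF4-AM substrate is loaded 2 h at room temperature and the 460/530 nm ratio read.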

[3] = TOX21_p53_BLA_p3_viability: Viability Assessment in the Tox21 HCT-116 p53 Agonism Beta-lactamase Assay, Phase 3 (AID 2283593);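 also: cells exposed to compound for 16 h before reading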
Outline: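 HCT116 cells, 4000/well, dosed 5 h after plating by pin transfer (217-fold dilution from DMSO stock) and incubated 16 h at 37C, 5% CO2. Viability read as ATP luminescence with CellTiter-Glo after 30 min at room temperature.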

| SMILES | outcome [1] | outcome [2] | outcome [3] | AC50 [3] |
| --- | --- | --- | --- | --- |
| CC(=O)Nc1ccc(CC(=O)O)cc1 | inactive | inactive | inactive | – |
| CCC(=O)OCc1ccccc1 | inactive | inactive | inactive | – |
| CC(C#N)(CCC(=O)O)N=NC(C)(C#N)CCC(=O)O (stereo not drawn) | inactive | – | inactive | – |
| C=C(C)C(=O)O[C@H]1C[C@@H]2CC[C@@]1(C)C2(C)C | inactive | inactive | inactive | – |
| CC(C)=CCO | – | inactive | inactive | – |
| CC1CC(OC(=O)c2ccccc2O)CC(C)(C)C1 (stereo not drawn) | inactive | inactive | inactive | 22.5 µM (active) |
| Cc1ccc(Nc2ccc(O)c3c2C(=O)c2ccccc2C3=O)cc1 | inactive | inactive | inactive | – |
| CCOC(=S)SSC(=S)OCC | – | inactive | inactive | – |
| CCC(C(=O)NC(N)=O)c1ccccc1 (stereo not drawn) | inactive | inactive | – | – |
| CCOc1ccccc1OCC | inactive | inactive | – | – |
| CC(C)c1ccc(C(C)C)cc1 | – | inactive | – | – |
| Cc1ccc(S)cc1 | inactive | inactive | inactive | – |
| O=C(O)COCCN1CCN(C(c2ccccc2)c2ccc(Cl)cc2)CC1 (stereo not drawn) | inactive | inactive | inactive | – |
| CC(C)[C@H]1CC[C@@H](C)CC1=O | inactive | inactive | – | – |
| CCCCCCCCCCCCCC(=O)O | inactive | inactive | inactive | – |
| CCCCCCOC(=O)CC | inactive | inactive | – | – |
| CC(=O)O[C@H](CC(=O)[O-])C[N+](C)(C)C | – | inactive | inactive | – |
| CC(C)OP(=O)(CP(=O)(OC(C)C)OC(C)C)OC(C)C | inactive | inactive | inactive | – |
| CNCCO | – | inactive | – | – |
| CCCC(=O)c1cc(O)c(O)cc1O | inactive | inactive | – | – |
| CC(O)C(C)O (stereo not drawn) | – | inactive | – | – |
| CC(C)=CCCC(C)=CCCC(C)=CCO | inactive | inactive | – | – |
| O=C1C(c2[nH]c3ccc(S(=O)(=O)O)cc3c2O)=Nc2ccc(S(=O)(=O)O)cc21 | inactive | inactive | inactive | – |
| CCCCNC(=O)NS(=O)(=O)c1ccc(C)cc1 | inactive | inactive | – | – |
| CC(=O)Nc1ccccc1O | inactive | inactive | – | – |
